# From PMC11062922 (Nature Chemical Biology, 2023)
# Read-outs that look alike come from different tables or passages of the source.
# Assays:
# Parameters in all cases: species or system human, MV4-11 + K-562 + COLO205 + SK-N-BE2 + OVCAR-8
# CDK2 = conditions: read-out: apparent Kd; compound concentrations:100 nM and 1000 nM (sheet 'Samples'); n = 1
# CDKL5 = conditions: read-out: apparent Kd, n = 1
# FLT3 = conditions: read-out: apparent Kd; compound concentrations:100 nM and 1000 nM (sheet 'Samples'); n = 1
# CDK16 = conditions: read-out: apparent Kd, n = 1
# CDK17 = conditions: read-out: apparent Kd, n = 1
# CDK9 = conditions: read-out: apparent Kd; compound concentrations: 100 nM and 1000 nM (sheet 'Samples'), CATDS: 8.2181630461084801E-2; n = 1
# DYRK1A = conditions: read-out: apparent Kd, n = 1
# GSK3A = conditions: read-out: apparent Kd, n = 1
# GSK3B = conditions: read-out: apparent Kd, n = 1
# SMG1 = conditions: read-out: apparent Kd; compound concentrations: 100 nM and 1000 nM (sheet 'Samples'), CATDS: 7.6423635677126206E-2; n = 1
# CDK10 = conditions: read-out: apparent Kd; compound concentrations:100 nM and 1000 nM (sheet 'Samples'); n = 1
# ILK = conditions: read-out: apparent Kd; compound concentrations:100 nM and 1000 nM (sheet 'Samples'); n = 1
# PKN1 = conditions: read-out: apparent Kd; compound concentrations:100 nM and 1000 nM (sheet 'Samples'); n = 1
# PRKCB = conditions: read-out: apparent Kd; compound concentrations: 100 nM and 1000 nM (sheet 'Samples'), CATDS: 0.15520106797875899; n = 1
# PRKCI = conditions: read-out: apparent Kd; compound concentrations:100 nM and 1000 nM (sheet 'Samples'); n = 1
# RPS6KA6 = conditions: read-out: apparent Kd; compound concentrations:100 nM and 1000 nM (sheet 'Samples'); n = 1
# RPS6KB1 = conditions: read-out: apparent Kd; compound concentrations:100 nM and 1000 nM (sheet 'Samples'); n = 1
# CDK4 = conditions: read-out: apparent Kd; compound concentrations: 100 nM and 1000 nM (sheet 'Samples'), CATDS: 0.32683838675566101; n = 1
# MAP2K2 = conditions: read-out: apparent Kd; compound concentrations: 100 nM and 1000 nM (sheet 'Samples'), CATDS: 0.35471612701675298; n = 1
# PDGFRB = conditions: read-out: apparent Kd, n = 1
# CDC7 = conditions: read-out: apparent Kd, compound concentrations: 100 nM and 1000 nM (sheet 'Samples'), n = 1
# CLK1 = conditions: read-out: apparent Kd, n = 1
# CLK4 = conditions: read-out: apparent Kd, n = 1
# CSNK2A1;CSNK2A3 = conditions: read-out: apparent Kd, compound concentrations: 100 nM and 1000 nM (sheet 'Samples'), n = 1
# CSNK2A2 = conditions: read-out: apparent Kd, compound concentrations: 100 nM and 1000 nM (sheet 'Samples'), n = 1
# CDK6 = conditions: read-out: apparent Kd; compound concentrations:100 nM and 1000 nM (sheet 'Samples'); n = 1
# ICK = conditions: read-out: apparent Kd; compound concentrations:100 nM and 1000 nM (sheet 'Samples'); n = 1
# NNT = conditions: read-out: apparent Kd, n = 1
# CDC42 = conditions: read-out: apparent Kd; compound concentrations: 100 nM and 1000 nM (sheet 'Samples'), CATDS: 0.115085372614253; n = 1
# EGFR = conditions: read-out: apparent Kd; compound concentrations: 100 nM and 1000 nM (sheet 'Samples'), CATDS: 0.71685181489177596; n = 1
# ERBB3 = conditions: read-out: apparent Kd; compound concentrations: 100 nM and 1000 nM (sheet 'Samples'), CATDS: 0.132982955491593; n = 1
# RAB5C = conditions: read-out: apparent Kd; compound concentrations: 100 nM and 1000 nM (sheet 'Samples'), CATDS: 0.157008240219803; n = 1
# RIPK2 = conditions: read-out: apparent Kd; compound concentrations: 100 nM and 1000 nM (sheet 'Samples'), CATDS: 0.27482887705752401; n = 1
# CSNK1A1 = conditions: read-out: apparent Kd; compound concentrations:100 nM and 1000 nM (sheet 'Samples'); n = 1
# MAP3K5 = conditions: read-out: apparent Kd; compound concentrations:100 nM and 1000 nM (sheet 'Samples'); n = 1
# MAP3K6 = conditions: read-out: apparent Kd; compound concentrations:100 nM and 1000 nM (sheet 'Samples'); n = 1
# NUAK1 = conditions: read-out: apparent Kd; compound concentrations:100 nM and 1000 nM (sheet 'Samples'); n = 1
# NUAK2 = conditions: read-out: apparent Kd; compound concentrations:100 nM and 1000 nM (sheet 'Samples'); n = 1
# PI4KB = conditions: read-out: apparent Kd; compound concentrations:100 nM and 1000 nM (sheet 'Samples'); n = 1
# PKN2 = conditions: read-out: apparent Kd; compound concentrations:100 nM and 1000 nM (sheet 'Samples'); n = 1
# PRKD2 = conditions: read-out: apparent Kd; compound concentrations:100 nM and 1000 nM (sheet 'Samples'); n = 1
# PRKD3 = conditions: read-out: apparent Kd; compound concentrations:100 nM and 1000 nM (sheet 'Samples'); n = 1
# RPS6KA1 = conditions: read-out: apparent Kd; compound concentrations:100 nM and 1000 nM (sheet 'Samples'); n = 1
# [1] = compound concentrations:100 nM and 1000 nM (sheet 'Samples')
smiles,measurement,setting,value
O=C(Nc1n[nH]c2cc(-c3ccoc3)ccc12)C1CC1 [SB-738481],potency estimated from few doses,CDK2,1470 nM
same,potency estimated from few doses,CDKL5; [1],1100 nM
same,potency estimated from few doses,FLT3,884 nM
CCN1CCC(C(=O)Nc2n[nH]c3nnc(-c4cccc(F)c4F)cc23)CC1.Cl [SB-686709-A],potency estimated from few doses,"CDK16; compound concentrations: 100 nM and 1000 nM (sheet 'Samples'), CATDS: 0.11637141533409",199 nM
same,potency estimated from few doses,"CDK17; compound concentrations: 100 nM and 1000 nM (sheet 'Samples'), CATDS: 0.129072520880324",132 nM
same,potency estimated from few doses,CDK9,1050 nM
same,potency estimated from few doses,"CDKL5; compound concentrations: 100 nM and 1000 nM (sheet 'Samples'), CATDS: 0.15820279930109701",60.5 nM
same,potency estimated from few doses,"DYRK1A; compound concentrations: 100 nM and 1000 nM (sheet 'Samples'), CATDS: 8.3758685626984103E-2",937 nM
same,potency estimated from few doses,"GSK3A; compound concentrations: 100 nM and 1000 nM (sheet 'Samples'), CATDS: 0.64867635498298803",0.589 nM
same,potency estimated from few doses,"GSK3B; compound concentrations: 100 nM and 1000 nM (sheet 'Samples'), CATDS: 0.38395769159981902",1.75 nM
same,potency estimated from few doses,SMG1,1680 nM
CN1C[C@@H]2Cn3c(c(C4=C(c5cn(C)c6ccccc56)C(=O)NC4=O)c4ccccc43)C[C@H]2C1.Cl [RO0320557-001],potency estimated from few doses,CDK10,1200 nM
same,potency estimated from few doses,GSK3A; [1],53.4 nM
same,potency estimated from few doses,GSK3B; [1],41.5 nM
same,potency estimated from few doses,ILK,2350 nM
same,potency estimated from few doses,PKN1,2490 nM
same,potency estimated from few doses,PRKCB,20.3 nM
same,potency estimated from few doses,PRKCI,1930 nM
same,potency estimated from few doses,RPS6KA6,386 nM
same,potency estimated from few doses,RPS6KB1,104 nM
COc1cc2ncn(-c3cc(OCc4ccccc4C(F)(F)F)c(C(=O)N(C)C)s3)c2cc1OC [GSK1030062A],potency estimated from few doses,CDK4,2020 nM
same,potency estimated from few doses,MAP2K2,1720 nM
same,potency estimated from few doses,"PDGFRB; compound concentrations: 100 nM and 1000 nM (sheet 'Samples'), CATDS: 0.32038670462926999",2110 nM
O=C1N=C(N[C@@H]2C[C@H]2c2ccccc2)S/C1=C\c1ccc2ncccc2c1 [RO4915610-000],potency estimated from few doses,CDC7; CATDS: 9.1392533314382199E-2,1800 nM
same,potency estimated from few doses,"CDKL5; compound concentrations: 100 nM and 1000 nM (sheet 'Samples'), CATDS: 0.100532719571443",1130 nM
same,potency estimated from few doses,"CLK1; compound concentrations: 100 nM and 1000 nM (sheet 'Samples'), CATDS: 0.12211476464111",542 nM
same,potency estimated from few doses,"CLK4; compound concentrations: 100 nM and 1000 nM (sheet 'Samples'), CATDS: 0.114770368167016",671 nM
same,potency estimated from few doses,CSNK2A1;CSNK2A3; CATDS: 0.31191577539645199,61.5 nM
same,potency estimated from few doses,CSNK2A2; CATDS: 0.34928398987599801,51.1 nM
same,potency estimated from few doses,"DYRK1A; compound concentrations: 100 nM and 1000 nM (sheet 'Samples'), CATDS: 0.194548178255603",154 nM
NS(=O)(=O)c1cccc(-c2ccc3ncc(N4CCOCC4)nc3c2)c1 [GSK1535721A],potency estimated from few doses,CDC7; CATDS: 1,1940 nM
CS(=O)(=O)N1CCC(Nc2ncc(C(=O)c3c(F)cccc3F)c(N)n2)CC1 [RO4930481-000],potency estimated from few doses,CDK16; [1],1350 nM
same,potency estimated from few doses,CDK17; [1],1470 nM
same,potency estimated from few doses,CDK2,1000 nM
same,potency estimated from few doses,CDK6,1750 nM
same,potency estimated from few doses,ICK,1260 nM
same,potency estimated from few doses,NNT; [1],1110 nM
CN(C)c1cc2c(Nc3ccc4nc(Cc5ccccc5)[nH]c4c3)ncnc2cn1 [GW301888X],potency estimated from few doses,CDC42,1800 nM
same,potency estimated from few doses,EGFR,19.1 nM
same,potency estimated from few doses,ERBB3,1030 nM
same,potency estimated from few doses,"NNT; compound concentrations: 100 nM and 1000 nM (sheet 'Samples'), CATDS: 0.11921325436386",1550 nM
same,potency estimated from few doses,RAB5C,599 nM
same,potency estimated from few doses,RIPK2,133 nM
CCOc1ccccc1CCNC1=NC(=O)/C(=C/c2ccc3ncccc3c2)S1 [RO4503314-000],potency estimated from few doses,"CLK1; compound concentrations: 100 nM and 1000 nM (sheet 'Samples'), CATDS: 0.17433508542258599",469 nM
same,potency estimated from few doses,"CLK4; compound concentrations: 100 nM and 1000 nM (sheet 'Samples'), CATDS: 0.16932447657893401",505 nM
same,potency estimated from few doses,CSNK2A1;CSNK2A3; CATDS: 0.234359592666399,246 nM
same,potency estimated from few doses,CSNK2A2; CATDS: 0.363288777813424,118 nM
same,potency estimated from few doses,"DYRK1A; compound concentrations: 100 nM and 1000 nM (sheet 'Samples'), CATDS: 0.15776551091334201",615 nM
COc1cc(C)c(N(C)C(=O)CN(C)C)cc1Nc1nc(Nc2cccc(F)c2C(N)=O)c2cc[nH]c2n1 [GSK2219385_KCGS],potency estimated from few doses,CDK6,1850 nM
C[C@@H]1CCNC(=O)c2cc3ccc(C(=O)Nc4nc5ccccc5n4CCCN(C)C)cc3n21 [BI00645435],potency estimated from few doses,CLK1; [1],941 nM
same,potency estimated from few doses,CLK4; [1],931 nM
same,potency estimated from few doses,CSNK1A1,1000 nM
same,potency estimated from few doses,DYRK1A; [1],2100 nM
same,potency estimated from few doses,MAP3K5,2300 nM
same,potency estimated from few doses,MAP3K6,1700 nM
same,potency estimated from few doses,NUAK1,110 nM
same,potency estimated from few doses,NUAK2,383 nM
same,potency estimated from few doses,PDGFRB; [1],1670 nM
same,potency estimated from few doses,PI4KB,581 nM
same,potency estimated from few doses,PKN2,1760 nM
same,potency estimated from few doses,PRKD2,731 nM
same,potency estimated from few doses,PRKD3,1480 nM
same,potency estimated from few doses,RPS6KA1,529 nM
same,potency estimated from few doses,RPS6KA6,5.39 nM
same,potency estimated from few doses,RPS6KB1,106 nM
